Experimental data from PubChem BioAssay (EPA / NIEHS).
Active and inactive are the calls of the source. The calls were made as follows: active = hit-call score of the fitted dose curve at least 0.9, where 1 is the maximum; inactive = score below 0.9.

Key:
[1] = ATG_CRE_CIS: Attagene CIS-FACTORIAL HepG2 Assay for human cAMP Responsive Element (CRE) binding protein 3 (AID 2282926); conditions: HepG2 CRE cis-reporter, Attagene multiplexed mRNA; actives raise or lower the signal
Outline: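 Multiplexed transcription-unit reporters transfected into HepG2; 24 h dosing; RT-PCR/capillary electrophoresis fluorescence read-out; bidirectional fit vs DMSO.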

[2] = ATG_CMV_CIS: Attagene CIS-FACTORIAL HepG2 Assay for human CMV (Internal Marker) (AID 2282928); conditions: HepG2 CMV promoter reporter, transcription factor profiling; actives raise or lower the signal;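 also: endpoint acts as a background internal control marker rather than a target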
Outline: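 After transient transfection of HepG2 with reporter transcription units driven by cis-regulatory promoters, cells receive test chemical for 24 h. Labeled reporter amplicons, digested with HpaI, are sized and quantified by capillary electrophoresis against DMSO.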

[3] = ATG_DR4_LXR_CIS: Attagene CIS-FACTORIAL HepG2 Assay for human Liver X Receptor (LXR), DR4 submotif (AID 2282929); conditions: HepG2 Attagene DR4 cis-reporter, mRNA transcription; actives raise or lower the signal
Outline: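 Measures endogenous transcription factor activity via a DR4-driven reporter transcript in human HepG2 cells. Compounds incubated 24 h; mRNA quantified by RT-PCR and capillary electrophoresis, analysed as gain or loss of signal versus DMSO.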

[4] = ATG_AP_1_CIS: Attagene CIS-FACTORIAL HepG2 Assay for human Activator Protein 1 (AP-1) (AID 2282931); conditions: HepG2 Attagene cis-factorial AP-1 reporter mRNA; actives raise or lower the signal
Outline: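 Bidirectional concentration-response fitting against DMSO controls. Underlying signal: reporter mRNA from cis-promoter constructs in transiently transfected HepG2, measured after 24 h by RT-PCR and capillary electrophoresis.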

[5] = ATG_AP_2_CIS: Attagene CIS-FACTORIAL HepG2 Assay for human Activator Protein 2 (AP-2) (AID 2282932); conditions: HepG2 AP-2 cis-reporter, Attagene transcription factor profiling; actives raise or lower the signal
Outline: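 HepG2 cells transiently transfected with cis-element reporter units and exposed for 24 h. Reporter mRNA measured by RT-PCR, FAM labelling, HpaI digestion and capillary electrophoresis. Changes in either direction fitted relative to DMSO.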

[6] = ATG_BRE_CIS: Attagene CIS-FACTORIAL HepG2 Assay for human Bone Morphogenetic Protein (BMP) Response Element (BRE) (AID 2282933); conditions: HepG2 BMP response element reporter, Attagene transcription factor profiling; actives raise or lower the signal
Outline: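 Fluorescence-labelled reporter cDNA fragments, separated by capillary electrophoresis, gave the signal for this component of a 52-readout multiplex. HepG2 cells were transfected, exposed to chemicals for 24 h, and compared with DMSO using bidirectional fitting.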

[7] = ATG_E_Box_CIS: Attagene CIS-FACTORIAL HepG2 Assay for human Enhancer Box (E-box) (AID 2282936); conditions: HepG2 E-box cis-reporter transcription, actives raise or lower the signal
Outline: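 HepG2 cells transiently transfected with multiplexed cis-element reporter units, dosed 24 h; reporter mRNA quantified by RT-PCR, 6-FAM labelling, HpaI digestion and capillary electrophoresis. E-box (USF1) signal fitted bidirectionally vs DMSO.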

[8] = ATG_M_61_CIS: Attagene CIS-FACTORIAL HepG2 Assay for M61 Transcription Factor (Internal Marker) (AID 2282937); conditions: HepG2 Attagene CIS-FACTORIAL M61 internal marker reporter; actives raise or lower the signal
Outline: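 Fluorescence from labelled cDNA fragments, separated by capillary electrophoresis, quantifies reporter induction. HepG2 cells bearing transiently transfected cis-promoter MRTUs were incubated with test chemical for 24 h; DMSO defined baseline for gain/loss fitting.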

[9] = ATG_EGR_CIS: Attagene CIS-FACTORIAL HepG2 Assay for human Early Growth Response 1 (EGR1) (AID 2282938); conditions: HepG2 Attagene CIS-FACTORIAL EGR reporter mRNA; actives raise or lower the signal
Outline: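 Cell-based multiplex transcription assay: HepG2 carrying transfected cis-element reporter units, 24 h chemical treatment. Fluorescence from capillary electrophoresis of RT-PCR products gives mRNA levels; fitting is bidirectional relative to DMSO.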

[10] = ATG_M_19_CIS: Attagene CIS-FACTORIAL HepG2 Assay for M19 Transcription Factor (Internal Marker) (AID 2282939); conditions: HepG2 Attagene CIS-FACTORIAL M19 internal marker reporter; actives raise or lower the signal
Outline: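 HepG2, MRTU transient transfection, 24 h dosing. Total RNA → RT-PCR → 6-FAM primer extension → HpaI digest → CE fluorescence. Bidirectional curve fit, DMSO negative control.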

[11] = ATG_Ets_CIS: Attagene CIS-FACTORIAL HepG2 Assay for human Erythroblast Transformation Specific (ETS) (AID 2282941); conditions: HepG2 ETS cis-reporter transcription, actives raise or lower the signal
Outline: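 Human HepG2 hepatoma cells were transiently transfected with promoter-driven reporter constructs and treated for 24 hours. Reporter transcripts were quantified by RT-PCR with fluorescent primer extension; bidirectional curve fitting used DMSO as reference.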

[12] = ATG_FoxO_CIS: Attagene CIS-FACTORIAL HepG2 Assay for human Forkhead box O (FoxO) (AID 2282943); conditions: HepG2 Attagene cis-reporter, FoxO element, mRNA; actives raise or lower the signal
Outline: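 HepG2 cells transiently transfected with cis-element-driven reporter units report endogenous FoxO activity. After 24 h chemical exposure, reporter mRNA quantified by RT-PCR, fluorescent labeling, HpaI digestion and capillary electrophoresis; bidirectional fit versus DMSO.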

[13] = ATG_ISRE_CIS: Attagene CIS-FACTORIAL HepG2 Assay for human Interferon Regulatory Factor 1 (IRF1) binding to an Interferon-Stimulated Response Element (ISRE) (AID 2282948); conditions: HepG2 ISRE cis-reporter (Attagene), mRNA transcription readout; actives raise or lower the signal
Outline: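 Cell-based cis-reporter assay; HepG2; 24 h exposure; reporter mRNA by RT-PCR plus capillary electrophoresis fluorescence; activity in either direction scored relative to DMSO.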

[14] = ATG_M_06_CIS: Attagene CIS-FACTORIAL HepG2 Assay for M06 Transcription Factor (Internal Marker) (AID 2282950); conditions: HepG2 Attagene CIS-FACTORIAL M06 internal marker reporter; actives raise or lower the signal
Outline: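 Measured 24 h post-dosing in transiently transfected HepG2 cells, this internal-marker endpoint reports reporter mRNA via RT-PCR with fluorescent primer extension and capillary electrophoresis. DMSO served as negative control and baseline for bidirectional fitting.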

[15] = target: Paired box protein Pax-6 (Homo sapiens) (UniProt P26367); assay: ATG_Pax6_CIS: Attagene CIS-FACTORIAL HepG2 Assay for human Paired Box 6 (PAX6) (AID 2282956); conditions: HepG2 CIS-FACTORIAL PAX6 reporter transcription, RNA readout; actives raise or lower the signal
Sequence of Paired box protein Pax-6 (Homo sapiens) (P26367 whole entry, looked up): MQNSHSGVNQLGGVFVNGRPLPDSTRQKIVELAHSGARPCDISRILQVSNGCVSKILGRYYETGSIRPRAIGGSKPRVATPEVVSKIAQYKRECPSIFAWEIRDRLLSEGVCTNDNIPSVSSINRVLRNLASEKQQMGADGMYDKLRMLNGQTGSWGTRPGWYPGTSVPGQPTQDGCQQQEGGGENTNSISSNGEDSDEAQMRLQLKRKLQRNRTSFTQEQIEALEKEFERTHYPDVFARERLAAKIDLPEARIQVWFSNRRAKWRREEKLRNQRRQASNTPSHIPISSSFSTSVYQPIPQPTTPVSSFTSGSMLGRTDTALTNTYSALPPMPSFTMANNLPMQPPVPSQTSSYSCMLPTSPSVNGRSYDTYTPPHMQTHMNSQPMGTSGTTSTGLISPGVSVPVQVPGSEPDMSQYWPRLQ
Outline: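 Multiplexed cis-reporter HepG2 system; 24 h treatment; reporter mRNA read by RT-PCR/CE fluorescence; bidirectional fit vs DMSO.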

[16] = ATG_SREBP_CIS: Attagene CIS-FACTORIAL HepG2 Assay for human Sterol Regulatory Element Binding (SREBP) (AID 2282962); conditions: HepG2 Attagene cis-factorial SREBP reporter, mRNA; actives raise or lower the signal
Outline: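 mRNA induction of transfected cis-promoter reporters in HepG2 cells, 24 h post-dose. Detection: RT-PCR with 6-FAM-labelled products, HpaI digest, capillary electrophoresis. DMSO served as negative control and baseline.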

[17] = ATG_TA_CIS: Attagene CIS-FACTORIAL HepG2 Assay for human TA Basal Promoter (AID 2282964); conditions: HepG2 Attagene CIS-factorial TA basal promoter reporter; actives raise or lower the signal
Outline: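 Cis-factorial format in HepG2: reporters report endogenous factors, not chimeric Gal4 fusions. After 24 h treatment, reporter transcripts were measured by RT-PCR-capillary electrophoresis fluorescence, analysed bidirectionally versus DMSO.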

[18] = ATG_TCF_b_cat_CIS: Attagene CIS-FACTORIAL HepG2 Assay for human T-Cell-Factor with beta-catenin (TCF/b-cat) (AID 2282965); conditions: HepG2 TCF/beta-catenin cis-reporter transcription, actives raise or lower the signal
Outline: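 HepG2 cells transiently transfected with cis-promoter-driven multiplexed reporter units; reporter mRNA measured 24 h after dosing by RT-PCR, FAM labelling, HpaI digestion and capillary electrophoresis. Bidirectional fitting relative to DMSO baseline.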

[19] = ATG_TGFb_CIS: Attagene CIS-FACTORIAL HepG2 Assay for human Transforming Growth Factor (TGF) (AID 2282967); conditions: HepG2 Attagene CIS TGFb reporter, mRNA transcription; actives raise or lower the signal
Outline: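 Multiplexed cis-reporter HepG2 system, 24 h treatment; mRNA induction read by fluorescence after RT-PCR and CE; DMSO negative control, bidirectional curve fitting.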

[20] = ATG_Oct_MLP_CIS: Attagene CIS-FACTORIAL HepG2 Assay for human Octamer-Binding Transcription Factor (Oct) (AID 2282993); conditions: HepG2 Attagene cis-factorial Oct reporter, mRNA; actives raise or lower the signal
Outline: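 After 24 h compound exposure, transfected HepG2 cells were lysed for total RNA; reporter-specific cDNA was PCR-amplified, fluorescently labelled and sized by capillary electrophoresis. Bidirectional curve fitting used DMSO as baseline.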

Measured: AC50

O=[N+]([O-])c1ccccc1C(F)(F)F
inactive: all assays above

O=C1NC(=O)[C@@H]2CC=CC[C@H]12
inactive: all assays above

CC1=CCCC(C)(C)C12CCC(C)O2 (stereo not given)
inactive: all assays above

COC(=O)CCSCCC(=O)OC
inactive: all assays above

CN(C)Cc1cc(C(C)(C)C)c(O)c(C(C)(C)C)c1
active: [16] 43.1 µM
inactive: all other assays above

c1ccc2c(c1)Oc1ccccc1S2
active: [3] 171 µM | [7] 57.3 µM | [16] 146 µM
inactive: all other assays above

CC(C)CC(=O)O
inactive: all assays above

C[C@H]1C[C@H]2[C@@H]3CCC4=CC(=O)C=C[C@]4(C)[C@@]3(F)[C@@H](O)C[C@]2(C)[C@@]1(O)C(=O)CO
active: [3] 166 µM | [6] 73.3 µM | [9] 100 µM | [15] 69 µM | [17] 100 µM | [18] 150 µM
inactive: all other assays above

Cc1ccccc1S(N)(=O)=O
inactive: all assays above

CCCCCC1CCCC(=O)O1 (stereo not given)
inactive: all assays above

CCCCCCCCCCC1CO1 (stereo not given)
active: [4] 164 µM | [16] 100 µM | [17] 153 µM
inactive: all other assays above

CC(=O)c1nccs1
inactive: all assays above

O=C(OCc1ccccc1)c1ccccc1
inactive: all assays above
